# Data reported in PubChem BioAssay (NCI).
# Compounds without any hit were thinned out: in the full panel of roughly 83,000, 20% have a hit.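 Percent growth is the endpoint: 0 to 100 indicates growth inhibition (40 means 60% inhibition), 0 means no net growth, and negative values indicate cell death.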 Activity calls are given as the source filed them. How the source made its calls: active means growth percent below 10; inactive means the rest.
# System: K-562 leukemia
# Assay: NCI-60 one-dose screen, 48 h (100 = growth as untreated, 0 = no growth, -100 = all killed)
# Conditions: 10 µM unless noted
row,Compound,growth
1,CC1(C)CC[C@]2(C(=O)O)CC[C@]3(C)C(=CCC4[C@@]5(C)C[C@@H](O)[C@@H]6OC(c7ccccc7O)OC[C@@]6(C)C5CC[C@]43C)C2C1 (stereo partly drawn),40.6% (inactive)
2,CN(c1ccc(Br)cc1)S(=O)(=O)c1ccc(-c2cnc(C3CC3)o2)cc1,7.96% (active)
3,CN1CCN(c2nc(-c3csc(-c4ccncc4)n3)cc3ccccc23)CC1,11% (inactive)
4,O=C(O)c1ccc(-n2cc(CNc3ccc(F)cc3)c(-c3ccc(C(F)(F)F)cc3)n2)cc1,58.6% (inactive)
5,CSc1nccc(-c2c(-c3ccc(F)c(OCc4ccc(F)cc4)c3)nc3sccn23)n1,59.7% (inactive)
6,O=C(COc1ccc(C2SCC(=O)N2c2ccccc2)cc1)c1ccccc1 (stereo not drawn),88.9% (inactive)
7,O=C(O)CNS(=O)(=O)c1ccc(Oc2ccc(S(=O)(=O)NCC(=O)O)cc2)cc1,94.3% (inactive)
8,Cn1nc(Nc2ccccc2)c(C(=O)NN)c1N,108% (inactive)
9,COc1cc(/C=N/n2cnc3oc(-c4ccccc4)cc3c2=N)cc(CN2CCN(C)CC2)c1O,26.3% (inactive)
10,CC(C)SC1=NC(=C(C(=N1)NC2=ClC=CC=C2)C#N)C3=CC=CC=C3,59.6% (inactive)
11,NS(=O)(=O)c1ccc(Nc2nc(N/N=C/c3ccc(F)cc3)nc(Nc3ccccc3)n2)cc1,54.6% (inactive)
12,C#C[C@]1(O)CC[C@H]2[C@@H]3CC=C4c5sc(Nc6cccc(C)n6)nc5CC[C@]4(C)[C@H]3CC[C@@]21C,-10.9% (active)
13,CNC(=O)c1cc(Oc2ccc3nc(NC(=O)c4cc(C)cc(C)c4)sc3c2)ccn1,50% (inactive)
14,C=C(C)[C@@H]1CC[C@]2(COS(C)(=O)=O)CC[C@]3(C)[C@H](CC[C@@H]4[C@@]5(C)CCCNC(C)(C)[C@@H]5CC[C@]43C)[C@@H]12,1.12% (active)
15,CC(C)=CCc1c2c(c(O)c3c1O[C@]14C(=C[C@@H]5C[C@H]1C(C)(C)O[C@@]4(C/C=C(/C)C(=O)O)C5=O)C3=O)CC(O)C(C)(C)O2 (stereo partly drawn),5.83% (active)
16,O=C(Cn1cc(CN2C(=O)c3ccc([N+](=O)[O-])cc3C2=O)nn1)Nc1ccccc1Br,98.5% (inactive)
17,COc1cc(-c2nc(SCc3ccc(C)cc3)[nH]c(=O)c2C#N)ccc1OCc1ccccc1,87.9% (inactive)
18,CC(C)N=C(N/C(N)=N/c1nc2ccccc2s1)NC(C)C,23.1% (inactive)
19,O=C(Nc1cc(Cl)cc(Cl)c1)Nc1ccc2oc(=O)ccc2c1,15.4% (inactive)

row,Compound,growth
1,CS(=O)(=O)c1nccc(-c2c(-c3ccc(F)c(OCc4ccccc4)c3)nc3sccn23)n1,75.9% (inactive)
2,COc1ccc(C2C(C#N)=C(N)Oc3c2sc2ccc(C)cc32)cc1 (stereo not drawn),18.2% (inactive)
3,C#C[C@]1(O)CC[C@H]2[C@@H]3CC=C4c5sc(-c6ccccn6)nc5CC[C@]4(C)[C@H]3CC[C@@]21C,31.9% (inactive)
4,COc1ccc(OC)c([C@H]2c3[nH]c4ccccc4c3C[C@H]3C(=O)N(CCCCCCC(=O)NO)CC(=O)N23)c1,54.2% (inactive)
5,Cc1cnc2nc(NN)[nH]n12,103% (inactive)
6,COc1ccc(-c2nc3cc(Cl)c(Cl)cc3n2CC(=O)N=Nc2c(O)[nH]c3ccc(Br)cc23)cc1,21.6% (inactive)
7,O=C(NCCCCCCNC(=O)c1c2c(nc3ccccc13)-c1cccnc1SC2)c1c2c(nc3ccccc13)-c1cccnc1SC2,73.4% (inactive)
8,COc1ccc(-c2ccc3c4c(cccc24)C(=O)N(N2C(=O)c4cccc5cccc(c45)C2=O)C3=O)cc1,86.4% (inactive)
9,COc1ccc(-c2nc3cc(Cl)c(Cl)cc3n2CC(=O)N=Nc2c(O)[nH]c3ccc(Cl)cc23)cc1,32.1% (inactive)
10,CCOC(=O)c1c(NCC(=O)Nc2ccc(Br)cc2)sc2c1CCCC2,10.8% (inactive)
11,CN1C(=O)/C(=C/C=C/c2ccco2)SC1=S,77.7% (inactive)
12,COc1ccc(-c2nnc(SCc3ccc(O)c4ncccc34)o2)cc1,16.3% (inactive)
13,C#CCOc1ccc(/C=N/Nc2nc(-c3cc4cc(Br)cc(Br)c4oc3=O)cs2)cc1,90.7% (inactive)
14,CS(=O)c1nccc(-c2c(-c3ccc(F)c(OCCc4ccc(F)cc4)c3)nc3sccn23)n1 (stereo not drawn),7.91% (active)
15,O=C1[C@@H]2Cc3c([nH]c4ccccc34)[C@H](c3c(Cl)cccc3Cl)N2C(=O)CN1C1CCN(Cc2c(F)cccc2F)CC1,66.3% (inactive)
16,NNC(=O)c1sc2nc(-c3cnccn3)cc(-c3cccs3)c2c1N,95.5% (inactive)
17,Cn1cc(-c2nnc(N)nc2-c2cn(C)c3ccc(F)cc23)c2cc(F)ccc21,101% (inactive)
18,COc1ccccc1/C=C/C=N/NC1=NC2C(S1)N(C)C(=O)N2c1ccccc1 (stereo not drawn),14.3% (inactive)
19,C[C@H]1[C@H](C)CC[C@]2(COC(=O)c3cccnc3)CC[C@]3(C)C(=CC[C@@H]4[C@@]5(C)CCCNC(C)(C)[C@@H]5CC[C@]43C)[C@H]12,14.3% (inactive)
